Screening data as filed in PubChem BioAssay.
Most compounds without a hit are left out; they make up all but 19% or so of the library.
HT1080 IDH1KD tx: kills HT-1080 cells with IDH1 knockdown. Potency, µM (highest dose often 46.1 µM), inactives show top-dose activity, negative = toxicity, usual class: cytotoxic. hit rate 2% among 360,000. AID 686971. HT-1080 IDH1 knockdown viability, ATP luminescence, 48 h;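 note: potency is the fitted concentration of half-maximal effect; 0% = DMSO wells and -100% = cell-free medium wells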
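Using the IDH1-knockdown HT-1080 line run in the same batch and compound series as the NT line, viability after 48 h at 37 °C was determined by CellTiter-Glo luminescence and expressed as % activity.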
TDP1 cell noCPT: qHTS for Inhibitors of human tyrosyl-DNA phosphodiesterase 1 (TDP1): qHTS in cells in absence of CPT | DT40 Tdp1-/- hTDP1 cells, no CPT, ATP luminescence, 48 h | Potency, µM (titrated, usually from 46.2 µM), without a hit: at the highest dose activity change, negative = growth inhibition, actives largely listed as inhibitors | hit rate 15% among 420,000; note: potency is the fitted concentration of half-maximal effect; nearly all actives have a fitted effect of over 55% in size
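Luminescent ATP content (CellTiter-Glo) served as the growth readout. Knockout chicken DT40 cells expressing human TDP1 were exposed to compounds without camptothecin for a minimum 48 hr at 37 °C.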
HT1080-NT tox: kills 2HG-producing HT-1080-NT fibrosarcoma cells. HT-1080-NT fibrosarcoma viability, CellTiter-Glo ATP luminescence, 48 h. AID 686970. Potency, µM (top dose mostly 46.1 µM), without a hit: top-dose activity, negative = less viability, most hits filed as cytotoxic. hit rate 1.6% among 360,000;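 note: NT is the 2HG producing partner of a matched IDH1 knockdown line; potency is the fitted concentration of half-maximal effect; 0% = DMSO-treated cells and -100% = media-only wells without cells; nearly all actives have a fitted effect of over 55% in size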
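750 cells/well, RPMI + 5% FBS; 2 h settle, compound pin-transfer, 48 h at 37 degrees C. CellTiter-Glo 10 min RT, luminescence. Normalized to DMSO and media-only wells.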
DT40 TDP1 CPT: growth inhibition of DT40 Tdp1-/-;hTDP1 cells with camptothecin (screen for TDP1 inhibitors); chicken DT40 Tdp1-/-;hTDP1 cells + 20 nM CPT, ATP luminescence, 48 h; Potency, µM (titrated, usually from 46.2 µM), for inactives: top-dose activity change, negative = growth inhibition, hits mostly inhibitors; hit rate 12% among 420,000; AID 686979; note: potency is the fitted concentration of half-maximal effect; nearly all actives have a fitted effect of over 55% in size
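Chicken DT40 Tdp1-/- cells stably complemented with human TDP1 were seeded at 400 cells/well in medium containing 20 nM camptothecin, exposed to pin-transferred compounds, and grown at 37 °C for at least 48 hr. Viability was read as ATP luminescence.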
IL-1B inflam inh: inflammasome signaling inhibition, IL-1 beta readout. hit rate 4.7% among 360,000. activity change, % at 57.5 µM. THP-1 LPS/ATP IL-1B secretion, AlphaLISA, 16 h; active compounds read low; in the data active = activity change below about -50%; inconclusive = mostly about -30% to -49%
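THP-1 cells pretreated 1 hr with compounds (up to 57.5 uM final), then stimulated with LPS (250 ng/mL final) plus ATP (1.25 mM final); secreted IL-1B measured by AlphaLISA after 16 hr, decreased signal indicating inhibition.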
Starred values were filed as active, the others as inactive; [ ] = another dose, or the depositor's remark. Unless noted, calls come from the whole dose curve; as a rule, active = well fitted curve in the direction sought with a large enough effect; inconclusive = small, poorly fitted or top-dose-only effect, or another doubt; inactive = no such curve, though single readings can be large; an effect the other way counts as inactive or inconclusive. Unless noted, % is set by controls: 0 for no effect and ±100 for the full control effect.

How did COc1ccccc1C(=O)COC(=O)c1nc2nc(C)cc(C)n2n1 do in these assays?
HT1080 IDH1KD tx: 0.8%; TDP1 cell noCPT: 3.8%; HT1080-NT tox: 2.8%; DT40 TDP1 CPT: -4.9%; IL-1B inflam inh: -1.1

What do the screens show for `COc1ccc(C2=NOC(Cn3nc(C(=O)NCc4cccc(C(F)(F)F)c4)cc3-c3ccccc3)C2)cc1` (configuration not stated)?
HT1080 IDH1KD tx: -4.3%; TDP1 cell noCPT: inconclusive; HT1080-NT tox: -1.9%; DT40 TDP1 CPT: 18.4µM*; IL-1B inflam inh: -5.9

Results for CC(NC(=O)c1ccccc1)C(=O)N/N=C/c1cccc([N+](=O)[O-])c1 (configuration not stated) ?
HT1080 IDH1KD tx: 13.3%; TDP1 cell noCPT: -10.3%; HT1080-NT tox: 15.3%; DT40 TDP1 CPT: 0.7%; IL-1B inflam inh: -2.3

Results for Cc1cc(C)nc(Nc2nc(=O)c3ccccc3s2)n1 ?
HT1080 IDH1KD tx: 18.7%; TDP1 cell noCPT: 20.6µM*; HT1080-NT tox: 10.4%; DT40 TDP1 CPT: inconclusive; IL-1B inflam inh: -16.3

How did CCN(C[C@H]1N[C@@](CC)(C(=O)OC)[C@H]2C(=O)N(Cc3ccccc3)C(=O)[C@@H]12)C(=O)c1ccc(F)cc1 do in these assays?
HT1080 IDH1KD tx: 10.6%; TDP1 cell noCPT: inconclusive; HT1080-NT tox: 6.2%; DT40 TDP1 CPT: -29.6%; IL-1B inflam inh: -12.0

What do the screens show for `O=C(NN=C1c2ccccc2-c2ccccc21)c1ccccn1`?
HT1080 IDH1KD tx: inconclusive; TDP1 cell noCPT: inconclusive; HT1080-NT tox: inconclusive; DT40 TDP1 CPT: inconclusive; IL-1B inflam inh: -5.4

What do the screens show for `CN1CCc2c(sc(NC(=O)c3ccc(C(=O)c4ccccc4)cc3)c2C(N)=O)C1`?
HT1080 IDH1KD tx: -19.8%; TDP1 cell noCPT: 5.5%; HT1080-NT tox: -24.2%; DT40 TDP1 CPT: -1.5%; IL-1B inflam inh: 0.0

Results for CCO/N=C1\C(=O)N(c2ccccc2)c2ccccc21 ?
HT1080 IDH1KD tx: -0.4%; TDP1 cell noCPT: -25.7%; HT1080-NT tox: -2.0%; DT40 TDP1 CPT: 5.8%; IL-1B inflam inh: -51.0*

How did CCOCCCNC(=O)/C(C#N)=C/c1cc(C)c(O)c(C)c1 do in these assays?
HT1080 IDH1KD tx: -16.2%; TDP1 cell noCPT: 23.1µM*; HT1080-NT tox: -12.2%; DT40 TDP1 CPT: inconclusive; IL-1B inflam inh: 14.0

Results for CCOC(=O)c1cc(-c2ccc3c(c2)OCCO3)nc2c1c(C)nn2CCC#N ?
HT1080 IDH1KD tx: -3.3%; TDP1 cell noCPT: 11.6µM*; HT1080-NT tox: -8.6%; DT40 TDP1 CPT: inconclusive; IL-1B inflam inh: 0.0

How did c1ccc(-c2nc3c4ccccc4ccn3c2Cc2ccsc2)cc1 do in these assays?
HT1080 IDH1KD tx: -10.8%; TDP1 cell noCPT: 16.4µM*; HT1080-NT tox: -15.3%; DT40 TDP1 CPT: 23.1µM*; IL-1B inflam inh: 14.2

Results for O=C(CCCN1C(=O)/C(=C/c2ccccc2)SC1=S)Nc1ccccc1O ?
HT1080 IDH1KD tx: inconclusive; TDP1 cell noCPT: inconclusive; HT1080-NT tox: inconclusive; DT40 TDP1 CPT: inconclusive; IL-1B inflam inh: -93.0*

How did CSC[C@H]1CN(c2ccc(Br)cc2)C(=O)[C@@H]1CC(=O)Nc1ccc(Br)cc1 do in these assays?
HT1080 IDH1KD tx: -12.5%; TDP1 cell noCPT: inconclusive; HT1080-NT tox: -9.1%; DT40 TDP1 CPT: -6.6%; IL-1B inflam inh: -13.2

Results for COc1ccc(-c2csc(NC(=O)c3ccc(OCC(=O)N4CCOCC4)c(OC)c3)n2)cc1 ?
HT1080 IDH1KD tx: -18.7%; TDP1 cell noCPT: 10.3µM*; HT1080-NT tox: -21.0%; DT40 TDP1 CPT: 7.31µM*; IL-1B inflam inh: -79.4*

How did Cc1[nH]c2ccccc2c(=O)c1C(=O)/C=C/c1ccccc1 do in these assays?
HT1080 IDH1KD tx: inconclusive; TDP1 cell noCPT: 2.31µM*; HT1080-NT tox: -3.9%; DT40 TDP1 CPT: 5.17µM*; IL-1B inflam inh: -101.4*

Results for COCCCNC(=O)c1ccc(Cn2c(SCc3ccc(F)cc3)nc3cccnc32)cc1 ?
TDP1 cell noCPT: 14.6µM*; DT40 TDP1 CPT: inconclusive

What do the screens show for `CC(C)(C)c1cccc(C2(O)C(=O)c3ccccc3C2=O)c1O`?
HT1080 IDH1KD tx: inconclusive; TDP1 cell noCPT: 9.2µM*; HT1080-NT tox: -20.5%; DT40 TDP1 CPT: inconclusive; IL-1B inflam inh: -24.7

How did CCOc1ccc(NC(=S)NC(=O)c2c(Br)cnn2C)c([N+](=O)[O-])c1 do in these assays?
HT1080 IDH1KD tx: 14.1%; TDP1 cell noCPT: 23.1µM*; HT1080-NT tox: 14.0%; DT40 TDP1 CPT: 20.6µM*; IL-1B inflam inh: -4.1
